{
  "source": "PubChem BioAssay AID488969",
  "about": "(Vanderbilt High Throughput Screening Facility, 2010)",
  "note": "In all, about 110,000 compounds were measured (“z-score”: median about -0.1, highest 2% from about 2 on). Shown is part of a subset that was picked to be rich in the highest values. Active and inactive are the calls of the source.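 The calls were made as follows: active = z-score in the third read window above 3 or below -3; inactive = the rest.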",
  "data": [
    {"molecular_target": "Metabotropic glutamate receptor 8 (Rattus norvegicus) (UniProt P70579)", "sequence (P70579 whole entry, looked up)": "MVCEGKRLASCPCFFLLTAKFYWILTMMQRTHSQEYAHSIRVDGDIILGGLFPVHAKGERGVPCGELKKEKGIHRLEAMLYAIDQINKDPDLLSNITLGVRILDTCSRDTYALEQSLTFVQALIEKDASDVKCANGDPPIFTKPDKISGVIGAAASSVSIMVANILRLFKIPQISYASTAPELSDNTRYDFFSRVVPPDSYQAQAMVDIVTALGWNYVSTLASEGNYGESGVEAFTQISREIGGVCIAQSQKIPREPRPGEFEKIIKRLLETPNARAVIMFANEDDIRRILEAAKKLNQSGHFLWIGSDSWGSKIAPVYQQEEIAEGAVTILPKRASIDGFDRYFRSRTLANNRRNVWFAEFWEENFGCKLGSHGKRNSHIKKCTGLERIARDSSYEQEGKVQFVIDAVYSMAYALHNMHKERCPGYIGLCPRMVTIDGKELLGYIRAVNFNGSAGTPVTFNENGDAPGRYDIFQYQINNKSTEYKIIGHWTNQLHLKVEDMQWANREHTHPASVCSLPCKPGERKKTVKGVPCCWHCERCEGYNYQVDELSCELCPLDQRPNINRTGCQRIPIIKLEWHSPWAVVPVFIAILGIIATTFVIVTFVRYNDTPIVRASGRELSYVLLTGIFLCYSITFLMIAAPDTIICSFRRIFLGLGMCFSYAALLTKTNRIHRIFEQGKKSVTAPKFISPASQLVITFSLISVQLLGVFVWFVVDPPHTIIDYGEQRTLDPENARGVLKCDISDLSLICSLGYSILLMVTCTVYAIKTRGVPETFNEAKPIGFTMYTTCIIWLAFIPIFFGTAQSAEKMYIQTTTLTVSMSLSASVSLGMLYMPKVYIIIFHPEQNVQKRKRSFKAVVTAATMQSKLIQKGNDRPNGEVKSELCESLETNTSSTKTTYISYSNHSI", "assay": "rat mGluR8 modulators via GIRK flux, primary screen, cell-based, thallium flux, HTS (AID 488969)", "settings": "HEK293 rat mGluR8, GIRK (G protein-gated inwardly rectifying potassium channel) thallium flux, FluoZin2; at 10 µM; stronger effect = higher value; submaximal glutamate (EC20) added with thallium", "values": [
      {"compound": "O=C(Nc1ccc2c(c1)OCO2)C1CC(c2ccc(Cl)cc2)=NO1", "note": "(configuration not stated)", "z-score": -0.0412},
      {"compound": "C=CCN(c1ccc(C(=O)NCCc2ccccc2)cc1)S(C)(=O)=O", "z-score": -0.00787},
      {"compound": "COC(=O)c1cccc(NC(=O)CCc2ccccc2)c1", "z-score": -0.143},
      {"compound": "COc1ccc(/C=N/OCC(=O)Nc2nc3ccccc3s2)cc1", "z-score": -0.132},
      {"compound": "CSc1nc(N(C)C)nc(N2CC(=O)N(CCNS(=O)(=O)c3ccc(C)cc3)C2=N)n1", "z-score": -0.172},
      {"compound": "COc1ccc(NC(=O)CSc2nnc(Cn3cnc4ccccc43)n2C)cc1", "z-score": 0.66},
      {"compound": "Cc1sc2ncnc(SCC(=O)NC3CC3)c2c1C", "z-score": 0.845},
      {"compound": "Cc1ccc(NC(=O)COC(=O)c2ccc([N+](=O)[O-])s2)c(C)c1", "z-score": 0.229},
      {"compound": "CC1(C)CC(=S)Nc2ccccc2S1", "z-score": "7.97 (active)"},
      {"compound": "CSc1nc(C)cc(Oc2ccc(OCCOc3ccccc3)nn2)n1", "z-score": -0.702},
      {"compound": "CCc1cc2c(N[C@@H](Cc3c[nH]c4ccccc34)C(=O)O)ncnc2s1", "z-score": -0.16},
      {"compound": "Cc1ccc(Oc2cc([N+](=O)[O-])cc3c2C(=O)Nc2ccccc2O3)cc1", "z-score": -0.0885},
      {"compound": "Cc1ccc(-n2[nH]c(C)c(/C=N/n3c(C)nc4ccccc4c3=O)c2=O)cc1", "z-score": 0.177},
      {"compound": "CC(=O)Nc1ccc(Oc2nc(C)cc(C)n2)cc1", "z-score": 0.187},
      {"compound": "O=C(N/N=C/c1c(Cl)cccc1Cl)c1ccc(F)cc1", "z-score": -0.476},
      {"compound": "O=C(O)CCCN1C(=O)/C(=C/c2ccc(-c3nc4ccccc4s3)o2)SC1=S", "z-score": 0.773},
      {"compound": "Nc1nc(CSC(=S)N2CCN(c3ccccc3)CC2)nc(Nc2ccccc2)n1", "z-score": 0.00399},
      {"compound": "Cc1cc(C)cc(NS(=O)(=O)c2ccc(NC(=S)NC(=O)c3ccc(Br)o3)cc2)c1", "z-score": 2.18},
      {"compound": "O=C(N/N=C/c1ccc(Sc2ccccn2)o1)c1cc2ccccc2cc1O", "z-score": "6.43 (active)"},
      {"compound": "CNC(=S)Nc1cc(Cl)ccc1Oc1ccccc1", "z-score": 0.287},
      {"compound": "O=C(Nc1ccncc1)Nc1ccccn1", "z-score": -0.133},
      {"compound": "CC(=C1C(=O)c2ccccc2C1=O)N1CCN(C/C=C/c2ccccc2)CC1", "z-score": 2.04},
      {"compound": "O=C(NN=C1c2ccccc2-c2ccccc21)c1cccc(Br)c1", "z-score": "4.19 (active)"},
      {"compound": "Cc1ccc(C2(CC(=O)N3CCCC3)CCOC(C(C)C)C2)cc1", "note": "(configuration not stated)", "z-score": -0.0604},
      {"compound": "Cc1noc(C)c1C(=O)NCCc1ccc(Cl)cc1", "z-score": -0.377},
      {"compound": "CCOc1ccc(NC(=O)Nc2cccs2)cc1", "z-score": 2.37},
      {"compound": "O=C1C2C3C=CC(CC3)C2C(=O)N1/N=C/c1ccccc1O", "note": "(configuration not stated)", "z-score": -0.187},
      {"compound": "Cc1c(O)nc(SCC(=O)Nc2ccc3c4c(cccc24)CC3)n(-c2ccccc2)c1=O", "z-score": -0.768},
      {"compound": "COc1cc(CNC2CCCC2)cc(Cl)c1OCc1ccccc1Cl", "z-score": 0.0424},
      {"compound": "N#C/C(=C\\c1ccc(OC(=O)c2ccccn2)cc1)C(N)=O", "z-score": -0.197},
      {"compound": "Cc1c(NC(=O)c2cc(-n3cnnc3)ccc2Cl)cccc1-c1nc2ccccc2o1", "z-score": -0.115},
      {"compound": "O=C(NCCc1ccccc1)c1cccnc1", "z-score": -0.0437}
    ]}
  ]
}
